Source: PubChem BioAssay (NCATS)
Records with an inconclusive call do not appear. A call without a number means that no potency is given here. Active and inactive are the calls of the source. The call rests on the fitted dose curve; in most records, active means well fitted inhibition curve with a large enough effect; inconclusive means small, poorly fitted or top-dose-only effect; inactive means flat fitted curve, though single readings scatter.

How the values were obtained:
Test in all cases: qHTS profiling for inhibitors of Plasmodium falciparum proliferation (AID 504749); further: nearly all actives have a fitted effect of over 60% in size
Conditions in all cases: P. falciparum in erythrocytes, SYBR Green DNA, 72 h; series mostly up to 28.7 µM
[1] = test system: ECU
Procedure, shortened: (§1)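 Infected RBCs, 0.3% parasitemia/2.5% Hct final; cpd 72 h, 37 C, 5% CO2; lysis buffer with saponin/triton/SYBR Green I, o/n RT dark; FI 485/535; norm. to artemisinin (0.29 uM) and DMSO.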

[2] = test system: FAB9
Procedure, shortened: as §1

[3] = test system: GB4
Procedure, shortened: as §1

[4] = test system: HB3
Procedure, shortened: as §1

[5] = test system: ICS
Procedure, shortened: as §1

[6] = test system: JCK
Procedure, shortened: as §1

[7] = test system: N140
Procedure, shortened: as §1

[8] = test system: P93_24
Procedure, shortened: as §1

[9] = test system: P94_40
Procedure, shortened: as §1

[10] = test system: PAD
Procedure, shortened: as §1
Potency means the concentration at half of the fitted maximal effect.

| SMILES | Potency [1] | Potency [2] | Potency [3] | Potency [4] | Potency [5] | Potency [6] | Potency [7] | Potency [8] | Potency [9] | Potency [10] |
| --- | --- | --- | --- | --- | --- | --- | --- | --- | --- | --- |
| OCCOc1ccccc1 | inactive | inactive | inactive | inactive | inactive | inactive | inactive | inactive | inactive | inactive |
| CC[C@@H](CO)NC(=O)[C@@H]1C=C2c3cccc4[nH]cc(c34)C[C@H]2N(C)C1 | inactive | inactive | inactive | inactive | inactive | inactive | inactive | inactive | inactive | inactive |
| NCCc1cc(O)c(O)cc1O | inactive | inactive | inactive | inactive | inactive | inactive | inactive | inactive | inactive | inactive |
| CN(C)CCc1ccc(O)cc1 | inactive | inactive | inactive | inactive | inactive | inactive | inactive | inactive | inactive | inactive |
| Cc1ccc(S(=O)(=O)N[C@@H](CCCCN)C(=O)CCl)cc1 | – | inactive | – | – | 12.6 µM (active) | – | – | 10 µM (active) | 11.2 µM (active) | 12.6 µM (active) |
| O=c1[nH]c2ccccc2n1CCCN1CCC(n2c(=O)[nH]c3cc(Cl)ccc32)CC1 | 7.94 µM (active) | inactive | – | 10 µM (active) | 2.24 µM (active) | – | 6.31 µM (active) | 5.01 µM (active) | 11.2 µM (active) | 4.47 µM (active) |
| O=P1(NCCCl)OCCCN1CCCl (stereo not drawn) | inactive | inactive | inactive | inactive | inactive | – | inactive | inactive | inactive | inactive |
| C[C@]12C/C(=C/O)C(=O)C[C@@H]1CC[C@@H]1[C@@H]2CC[C@@]2(C)[C@H]1CC[C@]2(C)O | inactive | inactive | inactive | inactive | – | inactive | inactive | inactive | inactive | – |
| c1ccc2c(c1)Nc1ccccc1S2 | – | inactive | 3.79 µM (active) | – | 12.6 µM (active) | inactive | inactive | – | – | – |
| Fc1ccc(C(OCCN2CCN(CCCc3ccccc3)CC2)c2ccc(F)cc2)cc1 | 10 µM (active) | – | 15.1 µM (active) | 8.91 µM (active) | 3.55 µM (active) | 11.2 µM (active) | 5.01 µM (active) | 4.47 µM (active) | 7.94 µM (active) | 8.91 µM (active) |
| CCN(CC)CCN1C(=O)CN=C(c2ccccc2F)c2cc(Cl)ccc21 | inactive | inactive | – | inactive | – | inactive | inactive | – | – | inactive |
| CC(C)(C)CC(C)(C)c1ccc(O)cc1 | – | inactive | – | – | – | inactive | inactive | inactive | – | inactive |
| CCC(COC(=O)c1cc(OC)c(OC)c(OC)c1)(c1ccccc1)N(C)C (stereo not drawn) | inactive | inactive | – | inactive | inactive | inactive | inactive | inactive | – | inactive |
| CN1C[C@H](CNC(=O)OCc2ccccc2)C[C@@H]2c3cccc4c3c(cn4C)C[C@H]21 | 11.2 µM (active) | inactive | 8.49 µM (active) | – | 7.08 µM (active) | inactive | 12.6 µM (active) | 5.01 µM (active) | 6.31 µM (active) | – |
| CCC1(C2=NCCN2)Cc2ccccc2O1 (stereo not drawn) | inactive | inactive | 8.49 µM (active) | inactive | inactive | inactive | 12.6 µM (active) | – | 12.6 µM (active) | inactive |
| CC(C)=CC1C(C(=O)OCc2cccc(Oc3ccccc3)c2)C1(C)C (stereo not drawn) | inactive | inactive | inactive | inactive | – | inactive | inactive | inactive | inactive | inactive |
| c1ccc2c(c1)OCC(C1=NCCN1)O2 (stereo not drawn) | inactive | inactive | – | inactive | – | inactive | inactive | inactive | inactive | inactive |
| CCCN1CCC[C@@H]2Cc3[nH]ncc3C[C@H]21 | – | – | inactive | – | – | – | – | – | – | – |
| N[C@@H](Cc1ccc(N(CCCl)CCCl)cc1)C(=O)O | – | inactive | 15.1 µM (active) | – | – | inactive | – | – | – | – |
| Cc1ccc(-c2nc3ccc(C)cn3c2CC(=O)N(C)C)cc1 | inactive | inactive | inactive | inactive | inactive | inactive | inactive | – | inactive | inactive |

| SMILES | Potency [1] | Potency [2] | Potency [3] | Potency [4] | Potency [5] | Potency [6] | Potency [7] | Potency [8] | Potency [9] | Potency [10] |
| --- | --- | --- | --- | --- | --- | --- | --- | --- | --- | --- |
| Oc1ccc(Cl)cc1Cc1ccccc1 | 11.2 µM (active) | inactive | 8.49 µM (active) | 12.6 µM (active) | 2 µM (active) | – | 7.94 µM (active) | – | 12.6 µM (active) | 11.2 µM (active) |
| COc1ccc(C(CN(C)C)C2(O)CCCCC2)cc1 (stereo not drawn) | inactive | inactive | – | inactive | inactive | inactive | – | inactive | inactive | inactive |
| CC(CCc1ccccc1)NC(C)C(O)c1ccc(O)cc1 (stereo not drawn) | inactive | inactive | – | inactive | inactive | inactive | – | – | – | inactive |
| C=C(C)[C@H]1Cc2c(ccc3c2O[C@@H]2COc4cc(OC)c(OC)cc4[C@@H]2C3=O)O1 | inactive | inactive | – | inactive | 11.2 µM (active) | inactive | inactive | inactive | – | inactive |
| CCOC(=O)C1(c2ccccc2)CCN(CCC(C#N)(c2ccccc2)c2ccccc2)CC1 | 3.98 µM (active) | – | 3.38 µM (active) | 5.01 µM (active) | 2.24 µM (active) | – | 3.55 µM (active) | 3.55 µM (active) | 3.16 µM (active) | 2.51 µM (active) |
| C#CCOC(C(=O)OCCN(C)C)(c1ccccc1)c1ccccc1 | – | inactive | inactive | inactive | – | inactive | inactive | – | inactive | inactive |
| CC1NCCOC1c1ccccc1 (stereo not drawn) | inactive | inactive | – | inactive | inactive | inactive | inactive | inactive | inactive | inactive |
| CC(C)(N)Cc1ccc(Cl)cc1 | inactive | inactive | 8.49 µM (active) | inactive | inactive | – | – | inactive | inactive | inactive |
| CC(C)(C)NCC(O)c1cc(Cl)c(N)c(Cl)c1 (stereo not drawn) | – | inactive | 7.57 µM (active) | inactive | 11.2 µM (active) | – | 8.91 µM (active) | – | 7.94 µM (active) | 7.94 µM (active) |
| N#CC(C#N)=Cc1ccc(O)c(O)c1 | inactive | inactive | – | inactive | inactive | inactive | inactive | inactive | inactive | inactive |
| COc1ccc(C(=O)c2c(C)n(CCN3CCOCC3)c3ccccc23)cc1 | inactive | inactive | – | inactive | – | inactive | inactive | inactive | – | inactive |
| O=c1[nH]c2ccccc2n1C1CCN(CCCC(c2ccc(F)cc2)c2ccc(F)cc2)CC1 | inactive | inactive | inactive | 10 µM (active) | 14.1 µM (active) | inactive | – | – | inactive | inactive |
| CC(C)NCC(O)c1ccccc1Cl (stereo not drawn) | 7.94 µM (active) | inactive | 8.49 µM (active) | – | 4.47 µM (active) | – | 7.08 µM (active) | 12.6 µM (active) | 3.98 µM (active) | 7.94 µM (active) |
| CC(C)CC(N(C)C)C1(c2ccc(Cl)cc2)CCC1 (stereo not drawn) | inactive | inactive | inactive | inactive | inactive | inactive | inactive | inactive | inactive | inactive |
| O=[N+]([O-])c1cc([As](=O)(O)O)ccc1O | 3.16 µM (active) | 3.55 µM (active) | 4.55 µM (active) | 3.16 µM (active) | 3.16 µM (active) | – | 3.55 µM (active) | – | – | – |
| Cn1c(CCCC(=O)O)nc2cc(N(CCCl)CCCl)ccc21 | inactive | inactive | inactive | inactive | – | inactive | inactive | inactive | inactive | inactive |
| Clc1cccc(N2CCNCC2)c1 | inactive | inactive | – | inactive | inactive | inactive | inactive | inactive | inactive | inactive |
| C=C1CC[C@@]2(O)[C@H]3Cc4ccc(O)c5c4[C@@]2(CCN3CC2CC2)[C@H]1O5 | inactive | inactive | – | inactive | inactive | inactive | inactive | inactive | inactive | inactive |
| c1ccc(C2CC2)c(OCC2=NCCN2)c1 | inactive | inactive | – | inactive | inactive | inactive | inactive | inactive | inactive | inactive |
